Source: ChEMBL document CHEMBL1961873, “Compounds: GSK PKIS; Assays: Nanosyn kinase panel” (2012)

Tests used:
[1] = system: Proto-oncogene tyrosine-protein kinase receptor Ret (Homo sapiens), P07949 [Y791F]; details: at 1 µM
[2] = biological target: Macrophage-stimulating protein receptor (Homo sapiens) (UniProt Q04912); details: at 0.1 µM
[3] = biological target: Macrophage-stimulating protein receptor (Homo sapiens) (UniProt Q04912); details: at 1 µM
[4] = biological target: Proto-oncogene tyrosine-protein kinase ROS (Homo sapiens) (UniProt P08922); details: at 0.1 µM
[5] = biological target: Proto-oncogene tyrosine-protein kinase ROS (Homo sapiens) (UniProt P08922); details: at 1 µM
[6] = biological target: Proto-oncogene tyrosine-protein kinase Src (Homo sapiens) (UniProt P12931); details: at 0.1 µM
[7] = biological target: Proto-oncogene tyrosine-protein kinase Src (Homo sapiens) (UniProt P12931); details: at 1 µM
[8] = biological target: Tyrosine-protein kinase Srms (Homo sapiens) (UniProt Q9H3Y6); details: at 0.1 µM
[9] = biological target: Tyrosine-protein kinase Srms (Homo sapiens) (UniProt Q9H3Y6); details: at 1 µM
[10] = biological target: Tyrosine-protein kinase SYK (Homo sapiens) (UniProt P43405); details: at 0.1 µM
[11] = biological target: Tyrosine-protein kinase SYK (Homo sapiens) (UniProt P43405); details: at 1 µM
[12] = biological target: T1, Tyrosine-protein kinase Tec (Homo sapiens) (UniProt P42680); details: at 0.1 µM
T1 sequence (whole entry): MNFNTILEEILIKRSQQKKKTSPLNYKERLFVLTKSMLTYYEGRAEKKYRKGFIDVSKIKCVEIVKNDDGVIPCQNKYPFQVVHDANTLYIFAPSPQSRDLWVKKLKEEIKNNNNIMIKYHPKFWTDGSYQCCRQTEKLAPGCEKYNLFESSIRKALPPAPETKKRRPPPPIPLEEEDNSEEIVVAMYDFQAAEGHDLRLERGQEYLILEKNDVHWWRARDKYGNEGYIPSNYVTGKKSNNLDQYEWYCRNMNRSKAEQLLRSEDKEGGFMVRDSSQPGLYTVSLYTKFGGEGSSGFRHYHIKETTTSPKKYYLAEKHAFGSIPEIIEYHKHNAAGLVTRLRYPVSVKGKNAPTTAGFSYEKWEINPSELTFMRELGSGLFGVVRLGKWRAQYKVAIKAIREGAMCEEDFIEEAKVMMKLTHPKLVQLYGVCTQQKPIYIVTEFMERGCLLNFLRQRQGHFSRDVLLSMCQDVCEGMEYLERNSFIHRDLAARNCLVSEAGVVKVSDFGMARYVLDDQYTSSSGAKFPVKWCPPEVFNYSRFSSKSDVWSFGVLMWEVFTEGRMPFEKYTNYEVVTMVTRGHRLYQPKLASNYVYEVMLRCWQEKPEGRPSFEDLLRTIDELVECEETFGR

[13] = biological target: T1, Tyrosine-protein kinase Tec (Homo sapiens); details: at 1 µM
[14] = biological target: Angiopoietin-1 receptor (Homo sapiens) (UniProt Q02763); details: at 0.1 µM
[15] = biological target: Angiopoietin-1 receptor (Homo sapiens) (UniProt Q02763); details: at 1 µM
[16] = biological target: T2, Non-receptor tyrosine-protein kinase TNK1 (Homo sapiens) (UniProt Q13470); details: at 0.1 µM
T2 sequence (whole entry): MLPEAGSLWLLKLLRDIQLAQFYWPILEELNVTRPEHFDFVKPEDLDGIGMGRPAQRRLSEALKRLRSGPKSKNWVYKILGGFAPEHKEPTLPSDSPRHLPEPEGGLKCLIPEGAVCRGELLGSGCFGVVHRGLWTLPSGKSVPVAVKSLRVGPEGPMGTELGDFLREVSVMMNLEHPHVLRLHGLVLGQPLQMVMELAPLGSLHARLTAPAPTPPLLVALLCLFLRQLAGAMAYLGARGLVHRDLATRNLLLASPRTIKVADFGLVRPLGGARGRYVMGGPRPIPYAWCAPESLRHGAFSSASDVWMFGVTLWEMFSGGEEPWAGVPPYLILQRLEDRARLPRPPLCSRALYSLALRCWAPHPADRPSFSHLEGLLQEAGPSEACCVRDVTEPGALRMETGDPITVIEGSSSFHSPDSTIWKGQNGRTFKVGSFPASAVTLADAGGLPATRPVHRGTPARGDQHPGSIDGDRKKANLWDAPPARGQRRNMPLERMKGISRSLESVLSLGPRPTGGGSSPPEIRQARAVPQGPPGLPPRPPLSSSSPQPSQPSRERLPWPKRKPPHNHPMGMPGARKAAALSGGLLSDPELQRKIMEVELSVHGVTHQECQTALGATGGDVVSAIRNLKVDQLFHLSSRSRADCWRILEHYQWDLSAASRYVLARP

[17] = biological target: T2, Non-receptor tyrosine-protein kinase TNK1 (Homo sapiens); details: at 1 µM
[18] = biological target: Activated CDC42 kinase 1 (Homo sapiens) (UniProt Q07912); details: at 0.1 µM
[19] = biological target: Activated CDC42 kinase 1 (Homo sapiens) (UniProt Q07912); details: at 1 µM
[20] = biological target: High affinity nerve growth factor receptor (Homo sapiens) (UniProt P04629); details: at 0.1 µM;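 note: each value is a mean of replicate percent inhibition readings against TRKA kinase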

Proto-oncogene tyrosine-protein kinase Src (Homo sapiens), sequence (P12931 2-536 limits assumed): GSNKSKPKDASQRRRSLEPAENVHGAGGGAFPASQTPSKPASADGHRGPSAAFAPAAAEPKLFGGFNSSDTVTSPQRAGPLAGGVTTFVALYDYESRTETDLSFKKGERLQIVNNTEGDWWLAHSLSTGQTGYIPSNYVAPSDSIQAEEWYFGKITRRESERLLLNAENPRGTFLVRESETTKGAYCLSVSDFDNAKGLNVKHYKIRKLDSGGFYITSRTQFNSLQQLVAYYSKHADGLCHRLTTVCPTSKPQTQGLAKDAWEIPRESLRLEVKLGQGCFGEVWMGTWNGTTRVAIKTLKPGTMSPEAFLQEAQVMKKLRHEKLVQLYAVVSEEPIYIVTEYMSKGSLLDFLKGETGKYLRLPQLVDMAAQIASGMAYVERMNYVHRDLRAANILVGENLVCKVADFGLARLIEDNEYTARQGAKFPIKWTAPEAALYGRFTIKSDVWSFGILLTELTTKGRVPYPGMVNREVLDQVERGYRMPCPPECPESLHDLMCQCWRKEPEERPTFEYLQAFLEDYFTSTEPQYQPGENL
Macrophage-stimulating protein receptor (Homo sapiens), sequence (Q04912 25-304 limits assumed): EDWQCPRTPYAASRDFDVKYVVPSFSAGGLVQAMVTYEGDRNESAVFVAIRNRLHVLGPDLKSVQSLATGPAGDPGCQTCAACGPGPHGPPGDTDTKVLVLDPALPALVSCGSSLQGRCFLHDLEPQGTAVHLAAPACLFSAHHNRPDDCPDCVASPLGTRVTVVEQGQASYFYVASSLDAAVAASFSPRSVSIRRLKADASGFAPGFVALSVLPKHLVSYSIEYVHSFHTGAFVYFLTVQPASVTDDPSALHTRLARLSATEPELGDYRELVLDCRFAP
Macrophage-stimulating protein receptor (Homo sapiens), sequence (Q04912 310-1400 limits assumed): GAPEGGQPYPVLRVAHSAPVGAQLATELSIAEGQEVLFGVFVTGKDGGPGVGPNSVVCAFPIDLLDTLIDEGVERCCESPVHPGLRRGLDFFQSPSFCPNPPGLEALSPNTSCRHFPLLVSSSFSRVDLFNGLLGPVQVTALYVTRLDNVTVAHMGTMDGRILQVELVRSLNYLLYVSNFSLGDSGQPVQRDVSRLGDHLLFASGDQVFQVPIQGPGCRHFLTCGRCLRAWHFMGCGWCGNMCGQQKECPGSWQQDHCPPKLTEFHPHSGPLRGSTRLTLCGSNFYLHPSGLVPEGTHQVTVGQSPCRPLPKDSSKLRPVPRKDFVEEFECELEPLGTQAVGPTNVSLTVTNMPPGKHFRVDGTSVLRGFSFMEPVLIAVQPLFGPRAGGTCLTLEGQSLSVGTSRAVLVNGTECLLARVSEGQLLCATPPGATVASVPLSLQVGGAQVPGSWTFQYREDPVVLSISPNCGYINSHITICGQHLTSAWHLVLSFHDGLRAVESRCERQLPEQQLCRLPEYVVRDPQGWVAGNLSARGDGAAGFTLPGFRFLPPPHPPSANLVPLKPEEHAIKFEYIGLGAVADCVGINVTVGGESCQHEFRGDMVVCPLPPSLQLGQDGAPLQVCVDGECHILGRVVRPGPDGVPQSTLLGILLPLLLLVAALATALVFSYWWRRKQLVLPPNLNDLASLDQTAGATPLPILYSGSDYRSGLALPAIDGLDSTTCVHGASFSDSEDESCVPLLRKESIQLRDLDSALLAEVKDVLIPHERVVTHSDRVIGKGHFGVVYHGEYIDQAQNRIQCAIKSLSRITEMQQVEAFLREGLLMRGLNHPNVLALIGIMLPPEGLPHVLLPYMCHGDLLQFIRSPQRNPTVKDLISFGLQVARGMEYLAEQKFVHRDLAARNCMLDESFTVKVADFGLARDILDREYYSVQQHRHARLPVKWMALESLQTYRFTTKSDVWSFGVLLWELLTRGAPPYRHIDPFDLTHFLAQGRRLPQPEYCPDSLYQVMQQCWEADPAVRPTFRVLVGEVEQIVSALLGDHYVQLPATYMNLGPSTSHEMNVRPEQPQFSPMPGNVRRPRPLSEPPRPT
Tyrosine-protein kinase Srms (Homo sapiens), sequence (Q9H3Y6 whole entry): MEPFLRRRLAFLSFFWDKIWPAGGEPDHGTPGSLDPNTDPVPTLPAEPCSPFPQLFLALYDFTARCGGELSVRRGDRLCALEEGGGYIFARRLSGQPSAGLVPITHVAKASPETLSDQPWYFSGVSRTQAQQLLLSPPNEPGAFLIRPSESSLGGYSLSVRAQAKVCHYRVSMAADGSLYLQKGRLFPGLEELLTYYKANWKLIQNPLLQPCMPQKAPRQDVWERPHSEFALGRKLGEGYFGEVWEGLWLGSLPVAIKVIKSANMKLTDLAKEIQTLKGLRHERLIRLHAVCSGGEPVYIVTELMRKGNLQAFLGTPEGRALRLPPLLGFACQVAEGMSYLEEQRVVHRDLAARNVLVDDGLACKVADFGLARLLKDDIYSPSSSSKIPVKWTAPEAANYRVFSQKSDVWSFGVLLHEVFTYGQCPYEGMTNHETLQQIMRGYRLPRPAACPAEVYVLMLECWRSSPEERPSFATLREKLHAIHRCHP
Proto-oncogene tyrosine-protein kinase ROS (Homo sapiens), sequence (P08922 whole entry): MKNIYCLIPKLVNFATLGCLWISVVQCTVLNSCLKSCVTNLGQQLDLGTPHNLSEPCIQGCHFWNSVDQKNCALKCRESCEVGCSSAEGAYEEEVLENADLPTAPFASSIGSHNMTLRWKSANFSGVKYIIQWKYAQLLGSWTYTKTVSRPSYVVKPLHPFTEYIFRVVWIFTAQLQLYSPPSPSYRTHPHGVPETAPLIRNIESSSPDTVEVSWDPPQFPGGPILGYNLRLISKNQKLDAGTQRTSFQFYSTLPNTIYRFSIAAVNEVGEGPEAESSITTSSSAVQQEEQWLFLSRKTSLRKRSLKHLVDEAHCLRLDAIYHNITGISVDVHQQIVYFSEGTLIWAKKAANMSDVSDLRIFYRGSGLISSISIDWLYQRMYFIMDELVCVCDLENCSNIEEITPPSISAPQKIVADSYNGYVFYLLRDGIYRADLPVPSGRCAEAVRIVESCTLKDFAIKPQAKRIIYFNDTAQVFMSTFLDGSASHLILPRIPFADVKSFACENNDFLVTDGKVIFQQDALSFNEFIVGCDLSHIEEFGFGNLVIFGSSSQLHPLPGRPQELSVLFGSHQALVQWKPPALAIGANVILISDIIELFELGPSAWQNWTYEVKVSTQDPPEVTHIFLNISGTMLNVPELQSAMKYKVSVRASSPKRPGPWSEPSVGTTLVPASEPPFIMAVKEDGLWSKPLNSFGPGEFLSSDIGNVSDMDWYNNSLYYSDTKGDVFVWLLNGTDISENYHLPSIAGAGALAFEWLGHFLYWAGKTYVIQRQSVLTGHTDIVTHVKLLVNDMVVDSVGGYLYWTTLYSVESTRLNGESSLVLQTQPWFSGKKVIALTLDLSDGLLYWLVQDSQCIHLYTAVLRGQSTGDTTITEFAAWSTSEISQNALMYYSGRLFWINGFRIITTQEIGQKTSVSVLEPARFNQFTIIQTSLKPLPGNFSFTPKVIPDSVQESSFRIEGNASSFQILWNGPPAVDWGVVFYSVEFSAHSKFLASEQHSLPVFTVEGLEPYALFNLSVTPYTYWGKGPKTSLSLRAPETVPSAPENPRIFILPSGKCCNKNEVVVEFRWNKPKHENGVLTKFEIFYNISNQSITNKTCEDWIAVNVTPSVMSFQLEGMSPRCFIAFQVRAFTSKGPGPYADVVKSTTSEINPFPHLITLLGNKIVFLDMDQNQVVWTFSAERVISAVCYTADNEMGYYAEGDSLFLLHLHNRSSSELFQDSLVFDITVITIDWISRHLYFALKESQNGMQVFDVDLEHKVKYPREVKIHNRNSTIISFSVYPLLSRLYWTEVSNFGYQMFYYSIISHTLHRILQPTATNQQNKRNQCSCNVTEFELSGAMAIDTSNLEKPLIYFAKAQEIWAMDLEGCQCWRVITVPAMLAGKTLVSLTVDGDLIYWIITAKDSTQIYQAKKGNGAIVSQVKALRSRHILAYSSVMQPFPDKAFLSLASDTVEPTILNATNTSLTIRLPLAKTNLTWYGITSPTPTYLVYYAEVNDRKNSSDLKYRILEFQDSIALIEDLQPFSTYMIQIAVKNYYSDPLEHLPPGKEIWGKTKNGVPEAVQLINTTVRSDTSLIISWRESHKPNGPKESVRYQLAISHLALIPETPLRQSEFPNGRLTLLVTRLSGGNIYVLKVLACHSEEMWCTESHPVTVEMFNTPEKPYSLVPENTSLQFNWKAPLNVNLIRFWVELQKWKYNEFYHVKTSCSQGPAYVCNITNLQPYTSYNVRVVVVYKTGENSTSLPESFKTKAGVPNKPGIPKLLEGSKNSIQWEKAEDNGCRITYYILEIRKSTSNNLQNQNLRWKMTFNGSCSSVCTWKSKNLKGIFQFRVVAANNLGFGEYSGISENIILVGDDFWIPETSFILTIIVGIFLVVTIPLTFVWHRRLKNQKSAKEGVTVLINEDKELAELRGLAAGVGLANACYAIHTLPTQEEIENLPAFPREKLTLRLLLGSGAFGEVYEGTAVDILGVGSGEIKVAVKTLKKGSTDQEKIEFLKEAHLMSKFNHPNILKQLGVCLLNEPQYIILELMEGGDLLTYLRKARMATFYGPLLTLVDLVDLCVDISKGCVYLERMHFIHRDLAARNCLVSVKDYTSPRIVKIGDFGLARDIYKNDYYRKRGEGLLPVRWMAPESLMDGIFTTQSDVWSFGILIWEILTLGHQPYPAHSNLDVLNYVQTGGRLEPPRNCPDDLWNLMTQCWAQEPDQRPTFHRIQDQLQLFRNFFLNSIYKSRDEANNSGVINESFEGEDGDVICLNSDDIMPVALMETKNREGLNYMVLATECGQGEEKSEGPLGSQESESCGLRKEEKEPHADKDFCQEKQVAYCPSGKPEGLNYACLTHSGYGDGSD

SMILES | inhibition [1] [%] | inhibition [2] [%] | inhibition [3] [%] | inhibition [4] [%] | inhibition [5] [%] | inhibition [6] [%] | inhibition [7] [%] | inhibition [8] [%] | inhibition [9] [%] | inhibition [10] [%] | inhibition [11] [%] | inhibition [12] [%] | inhibition [13] [%] | inhibition [14] [%] | inhibition [15] [%] | inhibition [16] [%] | inhibition [17] [%] | inhibition [18] [%] | inhibition [19] [%] | inhibition [20] [%]
Cc1cc(O)cc(C)c1/C=C/c1cncc(-c2nn[nH]n2)c1 | 14.4 | 3.43 | 8.76 | 6.66 | 11.7 | 11.4 | 69.4 | 9.68 | 48.1 | -3.2 | -1.42 | 15.1 | 65 | 4 | 4.4 | 35.1 | 84.2 | 1.68 | 22 | 3.09
COc1cc(C=NNc2ncnc3c2cnn3-c2ccccc2)ccc1O | 75.1 | 23.7 | 64.5 | 7.09 | 31.2 | 28.6 | 79 | 1.17 | 4.56 | -2.75 | 43.1 | 4.48 | 12.9 | 13 | 52.4 | 10.8 | 51.1 | 1.06 | 5.3 | 3.95
CCn1c(-c2nonc2N)nc2ccncc21 | 1.54 | 0.89 | 0.11 | 2.31 | 2.5 | 8.34 | 4.59 | -0.44 | -0.79 | 0.22 | 1.46 | 2.56 | 3.46 | 2.16 | 2.72 | 3.44 | -5.95 | -0.95 | -2.72 | 0.03
N#Cc1c(NC(=O)c2cccc3ccccc23)sc2c1CCCC2 | 2.2 | 1.52 | 3.88 | 3.2 | 5.26 | 12.3 | 7.06 | -0.23 | -0.56 | -4.41 | 2.16 | 2.31 | 3.43 | 2.34 | 6.02 | 1.31 | -2.02 | 0.12 | 0.56 | 3.35
NCc1ccc(-c2nc(-c3ccc(Cl)c(O)c3)c(-c3ccncc3)[nH]2)cc1 | 76.3 | -0.28 | 2.55 | 2.98 | 8.44 | 19.8 | 63.3 | 3.6 | 21.7 | -2.73 | 1.13 | 6.38 | 33 | 4.33 | 21 | -1.81 | 1.42 | -0.36 | -0.9 | -4.35
COc1ccc(-c2ccncc2)cc1C(N)=O | 6.78 | 9.12 | 1.15 | 5.72 | 17.5 | 11.3 | 12.4 | -0.54 | -5.88 | -1.18 | 0.26 | 6.14 | 5.31 | 5.23 | 6.4 | 3.12 | 5.16 | 1.17 | 2.39 | 1.19
Cn1cc(C=C2C(=O)Nc3cccnc32)c2ccccc21 | – | 3.7 | 0.13 | 4.42 | 10.1 | 12.8 | 42.2 | -1.82 | 0.18 | 3.56 | -2.64 | 2.46 | 8.75 | 2.82 | 5.24 | 4.27 | 9.9 | 0.71 | 1.72 | 13.9
O=C1NC(=O)C(c2ccccc2Cl)=C1Nc1cccc(O)c1 | 6.27 | 1.7 | 4.87 | 3.13 | 6.28 | 3.41 | 7.83 | -0.89 | -2.12 | 0.85 | -0.68 | 3.78 | 4.55 | 1.47 | 5.97 | 3.82 | 2.57 | 1.29 | 3.26 | 4.19
CCn1c(-c2nonc2N)nc2cncc(C(=O)N3CC[C@H](N)C3)c21 | 13.9 | 2.92 | 6.19 | 7.46 | 6.07 | -1.35 | 7.23 | 0.37 | -0.65 | -5.72 | 1.83 | 4.37 | 3.68 | 11.3 | 11.4 | 2.94 | 2.95 | 1.08 | 1.01 | 0.41
CS(=O)(=O)CCNCc1ccc(-c2ccc3ncnc(Nc4ccc(OCc5ccccc5)c(Cl)c4)c3c2)o1 | 12.1 | 3.3 | 5.38 | 3.99 | 4.36 | 0.6 | 3.9 | -0.03 | -0.79 | 1.87 | 1.51 | -0.91 | 0.89 | 7.47 | 9.67 | 2.4 | 11.3 | -0.1 | 0.61 | 2.31
Cc1cccc(-c2n[nH]cc2-c2ccc3ncccc3n2)n1 | 18.7 | 3.7 | 1.79 | 1.26 | 4.08 | 2.63 | 3.67 | 0.03 | 3.34 | 1.27 | -0.38 | 0.76 | 1.51 | 1.2 | 3.33 | -0.63 | 0.33 | -0.11 | 0.91 | -1
COc1cc2ncn(-c3cc(OCc4ccccc4Cl)c(C(N)=O)s3)c2cc1OC | 60.2 | 0.23 | 13.3 | 9.59 | 29.2 | 20.5 | 20.9 | 2.74 | 7.95 | -2.2 | 1.86 | 1.67 | 7.65 | 3.11 | 26.9 | 16.9 | 63.2 | 0.35 | 7.05 | 0.53
Nc1nc(-c2ccccn2)c(-c2ccc3ncccc3n2)s1 | 10.2 | 3.66 | 6.53 | 2.94 | 4.03 | 0.7 | 7.78 | -0.44 | -2.72 | -1.33 | -0.74 | 3.91 | 7.33 | 2.07 | 1.68 | 3.7 | 5.67 | 2.33 | 2.94 | 3.9
Cc1nn(C)c2cc(N(C)c3ccnc(Nc4cccc(S(N)(=O)=O)c4)n3)ccc12 | 46.8 | 5.47 | 22.4 | 63.2 | 80.2 | 11.1 | 49.5 | 0.83 | 9.11 | -6.41 | -0.53 | 25.8 | 67.9 | 10.6 | 52.5 | 30 | 80.7 | 0.86 | 10.2 | 2.81
CS(=O)(=O)CCNCc1nc(-c2ccc3ncnc(Nc4ccc(F)c(Cl)c4)c3c2)cs1 | 31 | 1.17 | -0.2 | -1.86 | 1.3 | 8.61 | 9.31 | -0.09 | 1.81 | 2.81 | -0.34 | 3.79 | 9.13 | 7.71 | 5.89 | 4.58 | 27.1 | 0.19 | 2.87 | 3.85
